Screening data (PubChem BioAssay)
Most compounds without a hit are left out; they make up all but 2.7% or so of the library.
SENP6 block = blocks the human protease SENP6; Q9GZR1; Recombinant SENP6 catalytic domain, aminoluciferin luminescence; inhibition, % at 10 µM; 330,000 tested, 1.8% active; AID 2599;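 active = inhibition above about 50% at the single tested dose, limit read from the data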;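 note: plate controls were DMSO wells with enzyme for no effect and DMSO wells lacking enzyme for full effect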
SENP7 block = blocks the human protease SENP7 | recombinant SENP7, Z-RLRGG-aminoluciferin luminescence, 40 min | Q9BQF6 | AID 434973 | 330,000 tested, 1.5% active | inhibition, % at 5 µM;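 active = inhibition above about 50% at the single test dose, limit read from the data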;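 note: plate controls were DMSO with enzyme for no effect and no enzyme buffer wells for full effect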
Target sequence (Q9BQF6 706-1050 limits assumed): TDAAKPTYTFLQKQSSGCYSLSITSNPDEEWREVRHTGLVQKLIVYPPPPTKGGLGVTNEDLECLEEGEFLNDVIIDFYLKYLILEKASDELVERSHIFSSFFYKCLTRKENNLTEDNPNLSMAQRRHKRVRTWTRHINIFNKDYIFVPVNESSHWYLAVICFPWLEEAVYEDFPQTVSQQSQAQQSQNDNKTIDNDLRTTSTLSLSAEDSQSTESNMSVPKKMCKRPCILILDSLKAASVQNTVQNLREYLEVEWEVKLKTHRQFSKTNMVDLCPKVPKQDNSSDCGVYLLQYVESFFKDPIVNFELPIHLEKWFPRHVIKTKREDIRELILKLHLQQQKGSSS
SENP8 block-1 = blocks human SENP8 cleavage of Nedd8 substrate; 360,000 tested, 0.64% active; inhibition, % at 20 µM; recombinant SENP8, Nedd8 substrate fluorescence; in the data active = inhibition mostly above about 40%, no sharp cut-off; inactive = mostly below about 27%
SENP8 block-2 = blocks the human protease SENP8; purified SENP8, Z-RLRGG-aminoluciferin cleavage, luminescence; 330,000 tested, 1.2% active; AID 2540; inhibition, % at 10 µM; in the data active = inhibition above about 50%
HSP90 refold inh = inhibitors of HSP90 luciferase refolding in rabbit reticulocyte lysate; 290,000 tested, 0.91% active; inhibition, % at 5.6 µM; AID 1789; luciferase refolding luminescence, 3 h;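 active = inhibition above the screen-wide mean plus 3 SD, computed separately per campaign, cut at about 16% in these data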;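 note: 0% = DMSO wells and 100% = 60 µM geldanamycin wells; inhibitors lower the luminescence because luciferase stays unfolded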
SENP8 confirm = confirmation of human SENP8 protease inhibitors; shares compounds with SENP7 block; Recombinant SENP8, Z-RLRGG-aminoluciferin luminescence, 60 min; inhibition, % at 12.5 µM; 6,200 tested, 40% active; AID 488912;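 active = mean inhibition across replicates above about 50%, limit read from the data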
SENP6 conf = confirmation of human SENP6 protease inhibitors | shares compounds with SENP7 block | recombinant SENP6, Z-RLRGG-aminoluciferin luminescence | inhibition, % at 12.5 µM | 6,200 tested, 58% active | AID 488915
SENP7 confirm = human SENP7 inhibition, confirmed; shares compounds with SENP7 block; recombinant SENP7, Z-RLRGG-aminoluciferin luminescence, 40 min; inhibition, % at 12.5 µM; 6,200 tested, 69% active; AID 488917
Casp3 SENP sel = selectivity test for SENP inhibitors: human caspase-3 inhibition; purified caspase-3, Z-DEVD-aminoluciferin luminescence, 60 min; 6,200 tested, 60% active; shares compounds with SENP7 block; inhibition, % at 12.5 µM;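 active = mean inhibition above about 50%, limit read from the data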;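 note: plate controls were enzyme with DMSO for no effect and wells without caspase-3 for full effect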
Target sequence (P42574 28-227 limits assumed): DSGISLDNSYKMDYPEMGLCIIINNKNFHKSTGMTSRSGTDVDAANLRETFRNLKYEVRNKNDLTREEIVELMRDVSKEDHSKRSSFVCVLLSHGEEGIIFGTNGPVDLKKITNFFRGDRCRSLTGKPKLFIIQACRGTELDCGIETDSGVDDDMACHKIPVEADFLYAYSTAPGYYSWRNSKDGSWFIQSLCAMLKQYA
Luc interf = luminescence interference (SENP counter-screen); Pre-incubated SENP8/Z-RLRGG-aminoluciferin, luciferase luminescence interference; inhibition, % at 12.5 µM; AID 488919; shares compounds with SENP7 block; 6,200 tested, 39% active;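 active = mean inhibition above about 50% when retested at one dose, limit read from the data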;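 note: plate controls were DMSO wells with completed reaction for no effect and substrate without enzyme for full effect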
* hit, by the source's call; nt = no result given.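 Rule for the calls, unless noted: active = mean inhibition above about 50% in the one-dose retest (limit read from the data); inactive = the rest.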

SMILES | SENP6 block | SENP7 block | SENP8 block-1 | SENP8 block-2 | HSP90 refold inh | SENP8 confirm | SENP6 conf | SENP7 confirm | Casp3 SENP sel | Luc interf
Cc1csc2c(=O)sc(NC(=O)c3ccc(F)cc3Cl)nc12 | -26 | 3 | -31 | -15 | -9 | nt | nt | nt | nt | nt
O=C(N/N=C/c1cccs1)c1cnccn1 | 5 | 7 | 24 | -4 | -2 | nt | nt | nt | nt | nt
CCOC(=O)c1sc(NC(=O)c2ccccc2OC)nc1C | 97* | 102* | -113 | 98* | -3 | 80* | 70* | 99* | 63* | 13
COc1ccccc1NC(=S)N1CCNC(=O)C1CC(=O)Nc1cccc(C)c1 (stereo not drawn) | -12 | 3 | 25 | 3 | 13 | nt | nt | nt | nt | nt
CN(C)c1ccc(N/C=C/C(=O)c2ccccc2)cc1 | 96* | 102* | 28 | 95* | 3 | 70* | 94* | 100* | 97* | 28
COc1ccc(NC(=O)c2cccc(OC(F)F)c2)cc1Cl | 76* | 80* | 12 | 64* | 2 | 9 | 76* | 94* | 60* | 68*
COC(=O)c1ccc(COC(=O)c2ccccn2)cc1 | 75* | 82* | 13 | 50 | -4 | 76* | 74* | 91* | 92* | 76*
CCc1ccc2oc(-c3ccc(NC(C)=O)cc3)nc2c1 | 75* | 78* | -446 | 72* | 5 | 44 | 79* | 96* | 33 | 18
CCC(=O)NNc1nc2c(F)cccc2s1 | -8 | 0 | 2 | 5 | 0 | nt | nt | nt | nt | nt
COC(=O)c1ccc(OC(=O)/C=C/c2ccco2)cc1 | 83* | 77* | 15 | 78* | 0 | 84* | 86* | 73* | 74* | 45
COc1ccc(/C=C(\C#N)C(=O)Nc2ccccn2)cc1 | -35 | 1 | 2 | 2 | 4 | nt | nt | nt | nt | nt
COc1cc(/C=N/NC(=O)c2cccc(C(=O)N/N=C/c3ccc(O)c(OC)c3)n2)ccc1O | -25 | 5 | -45 | 0 | 3 | nt | nt | nt | nt | nt
CCOC(=O)CSc1nc2c(sc(=S)n2-c2ccc(CC)cc2)c(=O)[nH]1 | -1 | 1 | 26 | 6 | -5 | nt | nt | nt | nt | nt
CCCS(=O)(=O)c1nc(S(=O)(=O)c2ccc(C)cc2)c(NCCN2CCOCC2)s1 | 104* | 6 | 25 | 5 | -1 | 9 | 2 | -6 | 0 | -3
COCCN1Cc2c(sc(C)c2C)N(C(=O)c2ccccc2)C1 | 51* | 5 | -246 | 29 | -4 | 4 | 1 | 32 | 30 | 49
Cc1ccc(NC(=O)c2noc3c2CCCCC3)cc1C | 44 | 62* | 11 | 9 | 10 | 14 | 13 | 27 | 18 | 9
CN(C)CCCN(C(=O)c1ccc(S(=O)(=O)N2CCc3ccccc3C2)cc1)c1nc2c(F)cccc2s1 | -13 | -3 | 10 | -1 | 3 | nt | nt | nt | nt | nt
Cc1ccc(C=Nc2ccccc2C#N)s1 | 83* | 22 | -43 | 67* | 9 | 48 | 67* | 87* | 72* | 62*
O=C1NC(=Nc2ccccc2)S/C1=C/c1cccs1 | 17 | 32 | 10 | 59* | 1 | 27 | 46 | 20 | 39 | 23
Nc1cccc2cc(-c3ccccc3)oc12 | 55* | 48 | -497 | 36 | nt | 34 | 35 | 72* | 32 | 53*
CCCCn1c(N)c(N(Cc2ccccc2OC)C(=O)C2=COCCO2)c(=O)[nH]c1=O | -7 | 12 | 2 | 2 | nt | nt | nt | nt | nt | nt
COc1ccc2nc3cccc(OC)c3nc2c1 | 73* | 30 | 16 | 28 | -2 | -6 | -3 | 42 | 51* | 0
O=C(Nc1ccc(F)cc1)C1CCCO1 (stereo not drawn) | -5 | -1 | -26 | 0 | 0 | nt | nt | nt | nt | nt
CCN(CC)C(=O)c1ccc(COc2ccccc2Br)o1 | -1 | -2 | 14 | 0 | 0 | nt | nt | nt | nt | nt
CC(=O)c1ccc(NC(=O)c2cc3ccccc3o2)cc1 | -4 | 3 | 8 | -19 | -6 | nt | nt | nt | nt | nt
SMILES | SENP6 block | SENP7 block | SENP8 block-1 | SENP8 block-2 | HSP90 refold inh | SENP8 confirm | SENP6 conf | SENP7 confirm | Casp3 SENP sel | Luc interf
Cc1cccc(-c2cc3nc4c(c(NCc5ccco5)n3n2)CCCC4)c1 | 88* | 44 | -267 | 81* | 0 | 17 | 12 | 15 | 24 | 26
CC(C)c1cccc(C(C)C)c1NC(=O)CN1C(=O)NC2(CCCC2)C1=O | 34 | 4 | 10 | 5 | 0 | nt | nt | nt | nt | nt
c1csc(-c2cn3ccc4ccccc4c3n2)c1 | 89* | 86* | -436 | 80* | 1 | 11 | 90* | 99* | 82* | 84*
O=C1NC2=C(C(=O)CCC2)C(c2ccc3ncccc3c2)N1 (stereo not drawn) | -2 | 72* | 13 | 2 | 1 | 0 | 5 | 6 | 0 | 0
CCOC(=O)CSc1nc2ccccc2c(=O)n1C1CCCC1 | -14 | -2 | 14 | -1 | 2 | nt | nt | nt | nt | nt
CN(C)c1ccc(C=c2c3ccccc3n3c2c2ccccc2[n+]3C)cc1 | nt | nt | -470 | nt | nt | nt | nt | nt | nt | nt
COc1ccc(C(=O)ON=C2CCN(c3ccc([N+](=O)[O-])cc3)CC2)cc1 | -18 | -5 | 23 | -10 | 2 | nt | nt | nt | nt | nt
Cc1ccc(C(=O)Nc2ncc(C)s2)o1 | 60* | 67* | -1 | 35 | 6 | 62* | 58* | 87* | 90* | 67*
O=C(Nc1nccs1)c1ccc2ccccc2n1 | 69* | 70* | 0 | 53* | 3 | 64* | 64* | 90* | 80* | 63*
CCC(=O)Nc1ccc(CCC(=O)N2CCCC2)cc1 | -3 | 1 | 7 | -6 | -3 | nt | nt | nt | nt | nt
N/C(=N\OC(=O)CCCc1ccccc1)c1ccccn1 | 50* | 37 | 4 | 12 | -1 | 28 | 28 | 73* | 73* | 54*
O=C(Nc1nnc(SCC(=O)N2CCCc3ccccc32)s1)c1cccc2ccccc12 | -11 | 0 | -27 | -7 | -4 | nt | nt | nt | nt | nt
O=C1/C(=N\S(=O)(=O)c2cccs2)C([n+]2ccc(CCCc3ccccc3)cc2)=C([O-])c2ccccc21 | 60* | 21 | 32 | 39 | 6 | -10 | 28 | 5 | -1 | -11
COc1ccccc1N1CCN(Cc2cc(=O)oc3cc(C)ccc23)CC1 | nt | nt | 21 | nt | nt | nt | nt | nt | nt | nt
O=C(N/N=C/c1ccc(OCc2ccccc2)cc1)c1ccncc1 | 2 | -8 | -12 | -11 | 1 | nt | nt | nt | nt | nt
CC(/C=C/c1ccc(O)cc1)=N/O | 91* | 85* | 2 | 81* | 4 | 86* | 84* | 96* | 93* | 86*
